Measured values taken from PubChem BioAssay (Tox21).
Inconclusive results are not listed. Activity calls are given as the source filed them. Unless noted, the call rests on the fitted dose curve; in most records, active means well fitted curve in the direction sought with a large enough effect in the repeat runs; inconclusive means weak or mixed curves; inactive means no such curve, though single readings can be large; an effect the other way counts as inactive or inconclusive.

Assays:
[1] = qHTS assay to identify small molecule antagonists of the androgen receptor (AR) signaling pathway using the MDA cell line - cell viability counter screen (AID 743041; further: nearly all actives have a fitted effect of over 45% in size)
Summary of the method: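 Cytotoxicity counter screen: MDA-kb2 AR-luc cells, compound + R1881, 16 h, 37C, 0% CO2; CellTiter-Fluor added at 15.5 h, fluorescence read after 30 min.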

[2] = qHTS assay to identify small molecule antagonists of the thyroid receptor (TR) signaling pathway - cell viability counter screen (AID 743064); further: nearly all actives have a fitted effect of over 50% in size
Summary of the method: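 Fluorescence from CellTiter-Fluor, added after 23.5 h exposure at 37 °C, reported viability of GH3.TRE-Luc cells co-treated with compound and 1 nM T3. Measured in the same wells as the luciferase TR readout.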

[3] = qHTS assay to identify small molecule antagonists of the thyroid receptor (TR) signaling pathway (AID 743065); further: series mostly up to about 70 µM; nearly all actives have a fitted effect of over 55% in size
Summary of the method: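 GH3.TRE-Luc rat pituitary cells (two TREs driving luciferase) were dosed with compound, then stimulated with 1 nM T3 (final) for 23.5 h at 37 C. ONE-Glo luminescence was the read-out, with CellTiter-Fluor fluorescence as the cytotoxicity counter-screen.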

[4] = system: thyroid hormone receptor (rat, GH3 cells); experiment: qHTS assay to identify small molecule agonists of the thyroid receptor (TR) signaling pathway (AID 743066; calls by dose curve)
[5] = target: Estrogen receptor (Homo sapiens) (UniProt P03372); experiment: qHTS assay to identify small molecule antagonists of the estrogen receptor alpha (ER-alpha) signaling pathway (AID 743069; active means well fitted curve in the direction sought with a large enough effect in the signal ratio in the repeat runs, not every such curve was filed as active; the % refers to the signal ratio)
Estrogen receptor (Homo sapiens), sequence (P03372 whole entry, looked up): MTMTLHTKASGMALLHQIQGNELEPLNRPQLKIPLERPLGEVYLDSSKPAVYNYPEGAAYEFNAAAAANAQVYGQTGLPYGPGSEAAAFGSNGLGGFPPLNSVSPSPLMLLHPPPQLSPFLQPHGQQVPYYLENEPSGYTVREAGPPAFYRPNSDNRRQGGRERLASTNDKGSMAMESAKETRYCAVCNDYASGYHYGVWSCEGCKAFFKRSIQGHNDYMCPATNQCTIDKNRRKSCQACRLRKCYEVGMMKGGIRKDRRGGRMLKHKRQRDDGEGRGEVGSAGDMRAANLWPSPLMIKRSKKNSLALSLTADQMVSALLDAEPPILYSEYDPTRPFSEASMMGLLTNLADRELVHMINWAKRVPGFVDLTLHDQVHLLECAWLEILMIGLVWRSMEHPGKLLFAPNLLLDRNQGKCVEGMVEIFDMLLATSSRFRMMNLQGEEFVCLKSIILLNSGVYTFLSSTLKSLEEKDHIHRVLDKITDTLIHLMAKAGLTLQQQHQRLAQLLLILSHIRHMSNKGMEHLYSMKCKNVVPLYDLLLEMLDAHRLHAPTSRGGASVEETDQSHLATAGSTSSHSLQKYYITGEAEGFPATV
Summary of the method: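 Beta-lactamase FRET fluorescence is read after 2 hr at room temperature with LiveBLAzer B/G substrate. Before that, ER-alpha-bla HEK293 cells sit 4 hr after plating, then receive compound plus 17beta-estradiol and incubate 18 hr at 37C.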

[6] = target: Estrogen receptor (Homo sapiens) (UniProt P03372); experiment: qHTS assay to identify small molecule agonists of the estrogen receptor alpha (ER-alpha) signaling pathway (AID 743075; calls by dose curve;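 further: HEK293 GripTite cells with ER-alpha and UAS-driven beta-lactamase reporter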)
[7] = target: Estrogen receptor (Homo sapiens) (UniProt P03372); experiment: qHTS assay to identify small molecule agonists of the estrogen receptor alpha (ER-alpha) signaling pathway using the BG1 cell line (AID 743079); further: nearly all actives have a fitted effect of over 20% in size
[8] = qHTS assay to identify small molecule antagonists of the estrogen receptor alpha (ER-alpha) signaling pathway using the BG1 cell line (AID 743080; calls by dose curve; further: series mostly up to about 70 µM; nearly all actives have a fitted effect of over 25% in size)
Summary of the method: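 Antagonist mode: compounds in DMSO were pinned onto BG1-Luc-4E2 cells alongside 17beta-estradiol agonist, incubated 21.5 h, and ERE-driven luciferase measured with ONE-Glo. Cytotoxicity was multiplexed using CellTiter-Fluor fluorescence.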

[9] = qHTS assay to identify small molecule antagonists of the estrogen receptor alpha (ER-alpha) signaling pathway using the BG1 cell line - cell viability counter screen (AID 743081);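 further: compound given together with 17beta-estradiol as the ER stimulus; series mostly up to about 70 µM; nearly all actives have a fitted effect of over 45% in size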
[10] = target: Aromatase (Homo sapiens) (UniProt P11511); experiment: qHTS assay to identify aromatase inhibitors (AID 743083); further: series mostly up to about 70 µM; nearly all actives have a fitted effect of over 55% in size
Aromatase (Homo sapiens), sequence (P11511 whole entry, looked up): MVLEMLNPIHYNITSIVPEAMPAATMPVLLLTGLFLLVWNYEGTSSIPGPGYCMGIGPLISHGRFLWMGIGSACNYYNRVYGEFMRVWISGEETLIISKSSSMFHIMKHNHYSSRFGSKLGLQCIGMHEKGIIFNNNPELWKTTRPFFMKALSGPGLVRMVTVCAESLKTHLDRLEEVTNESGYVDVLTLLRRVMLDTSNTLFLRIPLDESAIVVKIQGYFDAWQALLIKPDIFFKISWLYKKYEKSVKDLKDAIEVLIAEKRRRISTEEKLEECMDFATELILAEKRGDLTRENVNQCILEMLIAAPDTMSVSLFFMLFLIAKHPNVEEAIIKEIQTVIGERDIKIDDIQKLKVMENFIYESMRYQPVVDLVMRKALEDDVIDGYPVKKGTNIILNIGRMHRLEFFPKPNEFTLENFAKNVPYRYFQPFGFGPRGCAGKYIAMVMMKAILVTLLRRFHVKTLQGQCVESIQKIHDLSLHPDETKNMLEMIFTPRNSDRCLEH

[11] = qHTS assay to identify aromatase inhibitors - cell viability counter screen (AID 743084);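 further: cells stimulated with testosterone during compound exposure; nearly all actives have a fitted effect of over 55% in size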
[12] = target: Aryl hydrocarbon receptor (Homo sapiens) (UniProt P35869); experiment: qHTS assay to identify small molecule that activate the aryl hydrocarbon receptor (AhR) signaling pathway (AID 743085);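 further: HG2L7.5c1 human HepG2 liver cells with stably integrated DRE-driven firefly reporter; series mostly up to about 70 µM; nearly all actives have a fitted effect of over 15% in size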
Aryl hydrocarbon receptor (Homo sapiens), sequence (P35869 whole entry, looked up): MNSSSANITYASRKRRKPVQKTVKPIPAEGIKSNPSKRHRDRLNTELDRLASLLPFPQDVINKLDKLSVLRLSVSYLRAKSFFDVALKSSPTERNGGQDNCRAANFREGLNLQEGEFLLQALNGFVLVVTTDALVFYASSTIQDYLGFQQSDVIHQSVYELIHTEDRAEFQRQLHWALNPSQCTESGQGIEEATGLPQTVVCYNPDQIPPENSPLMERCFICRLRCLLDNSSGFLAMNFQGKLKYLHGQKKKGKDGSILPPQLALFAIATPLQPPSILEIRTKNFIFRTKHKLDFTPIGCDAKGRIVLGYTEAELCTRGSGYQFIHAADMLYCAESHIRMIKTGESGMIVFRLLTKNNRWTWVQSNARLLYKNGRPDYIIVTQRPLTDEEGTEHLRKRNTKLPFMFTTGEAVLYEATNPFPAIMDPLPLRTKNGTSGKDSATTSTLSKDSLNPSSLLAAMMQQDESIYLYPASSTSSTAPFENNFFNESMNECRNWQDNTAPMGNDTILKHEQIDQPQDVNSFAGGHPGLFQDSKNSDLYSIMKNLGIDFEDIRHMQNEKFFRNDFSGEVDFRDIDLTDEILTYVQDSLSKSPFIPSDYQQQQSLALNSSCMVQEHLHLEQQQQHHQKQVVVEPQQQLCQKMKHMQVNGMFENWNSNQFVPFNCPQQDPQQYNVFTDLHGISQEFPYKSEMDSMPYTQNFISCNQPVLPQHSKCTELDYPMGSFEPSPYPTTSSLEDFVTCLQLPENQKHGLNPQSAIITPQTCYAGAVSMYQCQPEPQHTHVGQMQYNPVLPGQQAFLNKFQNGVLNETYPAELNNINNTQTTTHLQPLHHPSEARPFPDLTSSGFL
Summary of the method: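 Cell line HG2L7.5c1 (human hepatoma, 20× DRE-luc). Plated, 5 h 37C, compound/DMSO added, 24 h 37C. CellTiter-Fluor 30 min 37C → fluorescence; then ONE-Glo 30 min RT → luminescence.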

[13] = qHTS assay to identify small molecule that activate the aryl hydrocarbon receptor (AhR) signaling pathway - cell viability counter screen (AID 743086);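 further: HepG2 liver cells carrying the AhR DRE luciferase reporter; series mostly up to about 70 µM; nearly all actives have a fitted effect of over 45% in size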
Summary of the method: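 HepG2-AhR-luc (HG2L7.5c1) cells, 4000/well, treated 24 h at 37 C with compound; viability measured as CellTiter-Fluor fluorescence after 30 min in the same wells as the luciferase read.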

[14] = target: Peroxisome proliferator-activated receptor gamma (Homo sapiens) (UniProt P37231); experiment: qHTS assay to identify small molecule agonists of the peroxisome proliferator-activated receptor gamma (PPARg) signaling pathway (AID 743094; active means well fitted activation curve with a large enough effect in the signal ratio in the repeat runs, not every such curve was filed as active; the % refers to the signal ratio)
Peroxisome proliferator-activated receptor gamma (Homo sapiens), sequence (P37231 whole entry, looked up): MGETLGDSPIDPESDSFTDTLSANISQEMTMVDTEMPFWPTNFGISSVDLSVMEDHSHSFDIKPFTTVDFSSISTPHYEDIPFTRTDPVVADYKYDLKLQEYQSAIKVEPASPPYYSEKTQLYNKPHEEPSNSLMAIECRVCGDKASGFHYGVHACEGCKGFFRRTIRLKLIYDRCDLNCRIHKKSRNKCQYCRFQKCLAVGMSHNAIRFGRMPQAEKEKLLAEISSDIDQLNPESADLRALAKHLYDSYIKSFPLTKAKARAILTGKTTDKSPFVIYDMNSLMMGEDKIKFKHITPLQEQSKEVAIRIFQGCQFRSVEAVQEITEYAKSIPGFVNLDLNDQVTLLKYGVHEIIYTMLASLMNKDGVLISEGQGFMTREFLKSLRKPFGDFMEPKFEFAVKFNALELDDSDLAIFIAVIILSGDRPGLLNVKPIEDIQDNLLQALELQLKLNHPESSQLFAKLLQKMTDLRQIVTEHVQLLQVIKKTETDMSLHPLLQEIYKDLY
Summary of the method: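 Reporter activation was scored by fluorescence of cleaved LiveBLAzer B/G substrate (1 h, room temperature) in PPARg-bla HEK293H cells previously treated 17 h at 37C with DMSO-dissolved compounds.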

[15] = qHTS assay to identify small molecule antagonists of the estrogen related receptor (ERR) signaling pathway - cell viability counter screen (AID 1224818);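 further: series mostly up to about 46 µM; viability measured after 17.5 h of compound exposure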
Summary of the method: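 Quantitative high-throughput viability counter screen in ERR cells. Compounds (DMSO) incubated 17.5 h at 37 C; read-out was CellTiter-Fluor fluorescence.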

[16] = qHTS assay to identify small molecule antagonists of the estrogen related receptor (ERR) signaling pathway (AID 1224819;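 further: luminescence from an ERR-driven luciferase reporter measured with One-Glo reagent; series mostly up to about 46 µM; nearly all actives have a fitted effect of over 50% in size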)
Summary of the method: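 ERR reporter cell line (NTP) plated at 2,000 cells/well, settled 6 h at 37C/5% CO2, then exposed to LOPAC compounds for 18 h at 37C. One-Glo luciferase luminescence read after 30 min at room temperature.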

[17] = qHTS assay to identify small molecule agonists of the estrogen related receptor (ERR) signaling pathway (AID 1224820)
Summary of the method: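 Luminescence readout (One-Glo, 30 min RT) from NTP-supplied ERR cell line exposed to compounds for 18 h at 37 C. Cells seeded 2,000 per well and pre-incubated 6 h before pin-tool compound transfer.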

[18] = system: estrogen-related receptor alpha (ERRalpha) with PGC-1alpha coactivator, human; experiment: qHTS assay to identify small molecule antagonists of the estrogen related receptor signaling pathway with the pleiotropic PPARgamma coactivator (PGC) (AID 1224821; calls by dose curve;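 further: series mostly up to about 46 µM; lower luminescence signal means antagonism of PGC/ERR signalling; nearly all actives have a fitted effect of over 50% in size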)
Summary of the method: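 PGC/ERR reporter cells; 6 h pre-incubation 37 C/5% CO2; pin-tool compound in DMSO, 18 h 37 C; One-Glo added, 30 min RT; luminescence read. qHTS antagonist mode.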

[19] = qHTS assay to identify small molecule antagonists of the estrogen related receptor signaling pathway with the pleiotropic PPARgamma coactivator (PGC) cell viability counter screen (AID 1224822; further: series mostly up to about 46 µM)
Summary of the method: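 Cytotoxicity in the PGC/ERR cell line is assessed with CellTiter-Fluor, read as fluorescence intensity 30 min after reagent addition, following 17.5 h compound treatment at 37 C.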

[20] = qHTS assay to identify small molecule agonists of the estrogen related receptor signaling pathway with the pleiotropic PPARgamma coactivator (PGC) (AID 1224823)
Summary of the method: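 Luminescence readout (One-Glo, 30 min RT) from PGC/ERR cell line treated 18 h at 37 C with pin-tool-delivered DMSO compound solutions; cells plated 6 h before dosing. Quantitative HTS format.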

[21] = qHTS assay to identify small molecule phospholipidosis (PLD) inducers (AID 1259344; active means well fitted curve in the direction sought with a large enough effect; an effect the other way counts as inactive or inconclusive)
Summary of the method: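 Read-out is LipidTOX Red fluorescence (ex 595/em 615) imaged in HepG2 cells after 24 h compound exposure at 37 C, with Hoechst nuclear counterstain (ex 352/em 461) allowing per-cell normalisation.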

[22] = target: Nuclear receptor subfamily 1 group I member 2 (Rattus norvegicus) (UniProt Q9R1A7); experiment: Rat pregnane X receptor (rPXR) activation by small molecules, qHTS assay (AID 1346983); conditions: rPXR luciferase reporter cells, One-Glo luminescence, 24 h; max activation: active compounds read high; further: nearly all actives have a fitted effect of over 20% in size
Nuclear receptor subfamily 1 group I member 2 (Rattus norvegicus), sequence (Q9R1A7 whole entry, looked up): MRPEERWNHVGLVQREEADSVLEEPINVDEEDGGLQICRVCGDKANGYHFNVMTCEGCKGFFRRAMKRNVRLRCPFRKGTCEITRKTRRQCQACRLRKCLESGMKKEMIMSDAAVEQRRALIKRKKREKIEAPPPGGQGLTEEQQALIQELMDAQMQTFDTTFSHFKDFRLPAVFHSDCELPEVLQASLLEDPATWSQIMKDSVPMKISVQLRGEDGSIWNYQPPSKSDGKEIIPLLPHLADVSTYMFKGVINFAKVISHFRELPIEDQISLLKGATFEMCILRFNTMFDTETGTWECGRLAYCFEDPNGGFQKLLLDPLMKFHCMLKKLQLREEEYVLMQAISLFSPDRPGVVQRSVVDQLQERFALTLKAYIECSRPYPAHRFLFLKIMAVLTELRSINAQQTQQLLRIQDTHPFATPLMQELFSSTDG
Summary of the method: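 Cell-based rPXR activation assay: rPXR cells, 2,000 per well, rested 5hr at 37 C, then exposed to compounds in DMSO for 24 hr at 37 C. Luciferase activity read by One-Glo luminescence after 30 min at room temperature.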

[23] = target: Nuclear receptor subfamily 1 group I member 2 (Homo sapiens) (UniProt O75469); experiment: CYP3A4 induction through human pregnane X receptor (PXR) by small molecules, qHTS assay (AID 1346984); further: nearly all actives have a fitted effect of over 40% in size
Summary of the method: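 Induction measured in HepG2-based DPX-2 cells co-expressing human PXR and a CYP3A4 promoter-driven luciferase. After a 24-hour compound exposure, cells received CYP3A4 luciferin substrate at 3uM final for 3 hours, and light output was then recorded.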

[24] = target: Nuclear receptor subfamily 1 group I member 2 (Homo sapiens) (UniProt O75469); experiment: Human pregnane X receptor (PXR) activation by small molecules, qHTS assay (AID 1346985); further: nearly all actives have a fitted effect of over 40% in size
Summary of the method: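 DPX-2 cells (HepG2 co-transfected with a PXR response element and a CYP3A4-promoter luciferase construct) were seeded at 2,000 per well, rested 5 hr at 37C, then exposed to DMSO-dissolved compounds for 24 hr. Activation was read as luciferase luminescence.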
On the % scale 0 is the no-effect control and ±100 the full control effect.

CCCN1CCC[C@H](c2cccc(O)c2)C1
inactive: Potency [1] | Potency [2] | Potency [3] | Potency [4] | Potency [5] | Potency [6] | Potency [7] | Potency [8] | Potency [9] | Potency [10] | Potency [11] | Potency [12] | Potency [13] | Potency [14] | Potency [15] | Potency [16] | Potency [17] | Potency [18] | Potency [19] | Potency [20] | Potency [21] | max activation [22] -2.62% | Potency [23] | Potency [24]
